Assay outcomes deposited in PubChem BioAssay by National Center for Advancing Translational Sciences (NCATS).
Many of the other results were omitted from the sample, so hits are more common in it than they were.
KDM5B inh: inhibitors of human KDM5B histone demethylase. Potency, µM (highest dose often 57.7 µM), usual class: inhibitors. actives 2.6% (n = 220,000). KDM5B demethylase, FDH-coupled NADH fluorescence (FDH is formaldehyde dehydrogenase). AID 1347165. Q9UGL1; active = well fitted inhibition curve with a large enough effect; note: nearly all actives have a fitted effect of over 70% in size
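Here, H3K4me3 peptide (12.5 µM in substrate mix) is demethylated by KDM5BΔAP, 200 nM final, after 10 min compound exposure. Formaldehyde product is coupled through FDH (0.25 U/mL in mix) to NADH fluorescence; 30-min ΔRFU feeds dose-response curves.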
Each line names hits and unclear results; the compound was inactive in the other large screens.

COc1cc(NC(=O)c2cc3c(N4CCSCC4)nc(C)cn3n2)cc(OC)c1OC	KDM5B inh 22.4µM
O=C(NC1CC1)c1ccc2nnc(C3CC3)n2c1	KDM5B inh 100µM
O=C(CC(c1ccc(OCc2ccccc2)cc1)S(=O)(=O)c1ccccc1)c1ccc(F)cc1 (configuration not stated)	none
Cc1cc(N2CCN(S(=O)(=O)c3ccccc3F)CC2)nc(C(C)C)n1	none
CSc1ccccc1-c1nc(C2CCOC2)no1 (configuration not stated)	KDM5B inh 28µM
O=C(CN1CCCC1c1ccc2c(c1)OCCCO2)Nc1cc(Cl)ccc1F (configuration not stated)	none
O=C(Cc1ccc(Cl)cc1)N1CCN(c2ccc(F)cc2)CC1	none
COCc1nc2nccc(-c3ccsc3)n2n1	KDM5B inh 28.2µM
Cc1ncsc1CCCNc1nc(-c2ccccn2)nc2c1CCNCC2	none
CC(C)c1ncc(-c2cc(C(=O)N(C)C(C)C)c3ccc(F)cc3n2)cn1	none
CC(=O)N[C@@H]1Cc2ccccc2[C@H]1NC(=O)CCc1cc2n(n1)CCCNC2	none
O=C(CCn1c2c(c3ccccc31)CCCC2)N1CCc2nc3cc[nH]n3c(=O)c2C1	none
Cc1[nH]c2ccc(C(=O)NCCOc3ccccc3)cc2c1C	none
COCCN1Cc2ccc(Nc3cccnc3)nc2C(C)(C(=O)NCc2ccncc2)C1 (configuration not stated)	KDM5B inh 25µM
Cc1cccc2c(C3CCN(S(=O)(=O)c4c(Cl)cccc4Cl)CC3)c[nH]c12	none
Cc1cc(N2CCCN(c3nccc(-c4c(C)nn(C)c4C)n3)CC2)ccn1	KDM5B inh 28.2µM
O=C(NCc1cccs1)C1(c2cccc(C(F)(F)F)c2)CCOCC1	none
CCOc1ccc(NC(=O)Cn2c(=O)n(C)c(=O)c3sc(N4CCCC4)nc32)cc1	none
CN(C)c1ccc(CN2CCCC3(C2)NC(=O)c2ccccc2O3)cc1 (configuration not stated)	none
Cc1cccc(NC(=O)CC2(C(=O)O)CCCC2)c1C	none
COc1ccc(C(=O)NC2CCCCCCC2)cc1OC	none
Cc1ncc(CO)c(CN2CCCCC23Cc2ccccc2CNC3=O)c1O (configuration not stated)	none
COc1ccc(CCCN2C(=O)O[C@@H]3CN(c4nc(C)cc(C)n4)C[C@@H]32)cc1	none
Cc1cc(C#N)ccc1OCc1ccc(C#N)cc1	none
O=C(c1cc2ccccc2o1)N(Cc1ccc(F)cc1)C1CC1	none
Fc1ccc(CNCc2ccc(-c3ccc(F)cc3)o2)cc1	none
COCCn1c(C(=O)NCc2ccccc2)nc2ccccc2c1=O	none
COCc1nc2nc(-c3ccccc3)c(-c3cccc(NC(C)=O)c3)cc2n1C	none
CC(C)(C)c1ccc(C(=O)Nc2nc3c(s2)C[C@@H]2[C@](C)(CO)[C@H](O)CC[C@@]2(C)[C@@H]3CC(=O)N2CCOCC2)cc1	KDM5B inh 28µM
CCCN(C)c1nccnc1OC1CCN(C(=O)c2ccncc2)C1 (configuration not stated)	none
COC(=O)c1cc(C#N)c(N2CC[C@H](CO)[C@@H](O)C2)nc1C	KDM5B inh 25.1µM
COc1ccc(C2Cn3nnc(-c4nc(-c5ccccc5)no4)c3CO2)cc1 (configuration not stated)	none
Cc1nc(CN2C(=O)OC3(CCN(CCc4ccccc4)CC3)C2(C)c2ccccc2)cs1 (configuration not stated)	none
CCCNc1c(NC(=O)NCC2CCC(C(=O)OCC)CC2)c(=O)oc2ccccc12 (configuration not stated)	none
O=C(Cc1ccc(Cl)cc1)N1CCN(c2nnc3ccccn23)CC1	KDM5B inh 25.1µM
CC(C)c1noc(C2CCCN2C(=O)c2cc(-c3cccs3)n(C)n2)n1 (configuration not stated)	none
O=C1NCc2ccccc2CC12CCN(Cc1ccc(Cl)cc1)C2 (configuration not stated)	none
Cc1cc(C2=NNC(=NC(C)(C)C)SC2)c(C)n1C1CC1	none
N#Cc1ccc(S(=O)(=O)N2CCC(C(=O)Nc3ccnn3Cc3ccccc3)CC2)cc1	none
O=C1[C@@H]2C[C@@H](CN2C(=O)c2ccc(F)cc2)Oc2ccccc2N1Cc1ccc(OC(F)(F)F)cc1	none
CCOc1ccc(-c2cc3c(=O)n(CCNC(=O)c4ccc(C#N)cc4)ccn3n2)cc1	KDM5B inh 20µM
N#Cc1ccccc1CN1CCCCCCNC(=O)[C@@H]2C[C@@H](C(=O)N3CCc4ccccc4C3)C[C@@H]21	KDM5B inh 20µM
Cc1cccc(-c2noc(-c3nnn4c3COC(c3ccc(F)cc3)C4)n2)c1 (configuration not stated)	none
Cc1cc(=O)n(CC(=O)N2CCCCC2C)c(-c2ccccc2)n1 (configuration not stated)	none
CN(C)C[C@H]1O[C@H](Cc2cc(-c3ccccc3)on2)CC[C@@H]1O	none
O=C(c1ccc(F)cc1)N1CCc2c([nH]c3ccccc23)C1c1ccc(Cl)cc1 (configuration not stated)	none
CCc1ncc2c(N3CC4CCC(C3)N4CC(F)(F)F)nc3ccccc3n12	KDM5B inh 70.8µM
Cc1noc2c(NCc3cnccn3)cc(-c3ccccc3)nc12	none
CC(=O)N1CCN(C(=O)CCn2c(-c3ccccc3)cc3ccccc32)CC1	none
Cc1ccccc1Oc1c(CCC(=O)NCC2CC2)c(C)nn1-c1ccc(F)cc1	none
O=C(Cc1c[nH]c2ccccc12)OCc1cccc(Cl)c1	none
COc1ccc(CC(=O)Nc2ccc3n(c2=O)C[C@H]2C[C@@H]3CN(C(=O)c3ccc(-c4ccccc4)cc3)C2)cc1	KDM5B inh 25µM
CCCn1nc(C(=O)NCCc2cccs2)c2ccccc2c1=O	none
CN1C(=O)C2(CCN(C(=O)CCc3ccccc3)C2)c2ccccc21 (configuration not stated)	none
Cc1ccc(-c2csc(Nc3ccc(N(C)C)cc3)n2)cc1	none
CCNc1c(NC(=O)c2cc(Br)ccc2OC)c(=O)oc2ccccc12	none
Cc1oc(-c2ccc(Cl)cc2)nc1CSc1nc2c(c(=O)[nH]1)CCC2	none
Cc1noc(C)c1-c1cc2c(cc(C)n2C)c(-c2cccc(CO)c2)n1	none
O=C(Cn1nc(-c2cccs2)c2ccccc2c1=O)NC1CCCC1	none
N#CCCCSc1nnc(-c2c[nH]c3ccccc23)n1C1CC1	none
COC(=O)c1cccc(COC(=O)C2Cc3ccccc3C(=O)O2)c1 (configuration not stated)	none
COCCCn1c(C)cc(C(=O)Cn2cnc3c2c(=O)n(C)c(=O)n3C)c1C	none
O=C(c1nc(-c2ccccc2)c2ccccn12)N1CCCC1	KDM5B inh 39.8µM
COc1ccc(C2Cn3nnc(-c4noc(-c5ccsc5)n4)c3CO2)cc1 (configuration not stated)	none
COc1cccc(CN(C)Cc2cccn2C)c1	none
COc1ccc(CCNC(=O)c2c(C)noc2-c2cccc(F)c2)cc1	none
Cc1ccc(NC(=O)Cn2ccn3nc(-c4ccccc4)c(CO)c3c2=O)cc1F	none
COc1ccc(C2Cn3nnc(-c4nc(-c5ccncc5)no4)c3CO2)cc1 (configuration not stated)	none
COc1ccc(-c2ccnc(N[C@H]3CO[C@H]4[C@@H]3OC[C@H]4OC(=O)Nc3cccc(C(C)=O)c3)n2)cc1	none
CO[C@H]1C(=O)N(C2CCN(C(=O)c3cccc4[nH]ccc34)CC2)[C@H]1c1ccncc1	KDM5B inh 25µM
COc1cc(OC)cc(-c2onc(C)c2C(=O)NCc2ccccc2C)c1	none
CCCNC(=O)NC(=O)COC(=O)c1ccc(-n2nc(C)cc2C)cc1	none
CCc1ccc(-c2csc(Nc3ccc(S(=O)(=O)Nc4nc(C)cc(C)n4)cc3)n2)cc1	none
Cc1ccc2[nH]cc(CCNC(=O)c3ccc(F)cc3F)c2c1	none
O=C(Nc1ccccc1)N1CCn2c(nn(-c3ccc(C(F)(F)F)cc3)c2=O)C1	none
Cc1nc(-c2ccncc2)nc(NCCNc2ncccc2C(F)(F)F)c1Cl	none
